# Results filed as inconclusive are left out. A call without a number means that no potency is given here. A number with no mark means an inactive call. Calls of active or inactive are those of the source. The call rests on the fitted dose curve; in most records, active means well fitted inhibition curve with a large enough effect; inconclusive means small, poorly fitted or top-dose-only effect; inactive means flat fitted curve, though single readings scatter.
# Biological target: Calcium and integrin-binding protein 1 (Homo sapiens) (UniProt Q99828)
# Sequence (Q99828 whole entry, looked up): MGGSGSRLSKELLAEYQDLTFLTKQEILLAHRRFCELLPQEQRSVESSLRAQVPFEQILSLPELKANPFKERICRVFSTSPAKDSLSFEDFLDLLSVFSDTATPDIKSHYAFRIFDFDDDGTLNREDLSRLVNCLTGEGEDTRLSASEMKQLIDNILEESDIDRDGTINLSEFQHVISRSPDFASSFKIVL
# Assay: Primary qHTS for Identification of Calcium Integrin Binding Protein 1 (CIB1) Competitor (AID 1508620);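 further: GST tagged CIB1 binding a fluorescein labelled alphaIIb integrin peptide tracer; top concentration of the series differs between compounds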
# Details: CIB1-GST / FITC-alphaIIb peptide fluorescence polarization; series mostly up to 57.7 µM
# How it was run: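 CIB1-GST (1 uM final) and compound incubated 15 min at room temperature before adding FITC-alphaIIb peptide tracer (100 nM final). Competition for binding read by fluorescence polarization (ex 480, em 540) after another 15 min at room temperature.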
SMILES,Potency,"activity change, negative = inhibition"
C=C1C(=O)O[C@@H]2C[C@]3(C)[C@@H](CCC(C)=O)[C@@H]3C[C@H]12,inactive,
Cc1c(-c2ccc3c(c2)OCO3)oc2ccc(C(O)C(C)O)cc12 (stereo not given),inactive,
CCC(C)/C=C(C)/C=C/C(=O)C1CCC(O)C(C)(O)C1=O (stereo not given),inactive,
CC(=O)OC1C(CO)OC(O[C@H]2[C@H](OC(=O)[C@]34CCC(C)(C)C[C@H]3C3=CCC5[C@@]6(C)CC[C@H](O[C@@H]7O[C@H](C(=O)O)[C@@H](O)[C@H](O[C@@H]8OC[C@@H](O)[C@H](O)[C@H]8O)[C@H]7O[C@@H]7O[C@H](CO)[C@H](O)[C@H](O)[C@H]7O)[C@@](C)(C=O)C6CC[C@@]5(C)[C@]3(C)C[C@H]4O)O[C@H](C)[C@H](OC3OC(C)C(OC4OCC(O)C(O)C4O)C(O)C3O)[C@@H]2O)C(O)C1O (stereo not given in full),,4.08% [at 12.4 µM]
CC(=O)O[C@@H]1C[C@@H](C)[C@](O)(CCC2=CC(=O)OC2)[C@@]2(C)CCCC(C)(C)C12 (stereo not given in full),inactive,
C[C@@H]1O[C@@H](O[C@H]2[C@H](OC(=O)[C@]34CCC(C)(C)C[C@H]3C3=CCC5[C@@]6(C)CC[C@H](O[C@@H]7O[C@H](CO[C@@H]8OC[C@H](O)[C@H](O)[C@H]8O)[C@@H](O)[C@H](O)[C@H]7O)C(C)(C)C6CC[C@@]5(C)[C@]3(C)C[C@H]4O)OC[C@@H](O)[C@@H]2O)[C@H](O)[C@H](O[C@@H]2OC[C@](O)(CO)[C@H]2O)[C@H]1O[C@@H]1OC[C@H](O)[C@H](O[C@@H]2OC[C@@H](O)[C@H](O)[C@H]2O)[C@H]1O (stereo not given in full),,2.98% [at 12.4 µM]
C=C(C)[C@@H]1CC[C@]2(C(=O)O)CC[C@]3(C)[C@H](CCC4[C@@]5(C)CCC(=O)C(C)(C)C5C(O)C[C@]43C)C12 (stereo not given in full),inactive,
C/C(=C\C(=O)C(C)C1CCC2C3=C(CCC21C)C1(C)CCC(=O)C(C)(C)C1(O)CC3)C(C)(C)O (stereo not given),inactive,
CC1(C)CC[C@]2(C(=O)O[C@@H]3O[C@H](CO)[C@@H](O)[C@H](O)[C@H]3O)[C@H](O)C[C@]3(C)C(=CCC4[C@@]5(C)CC[C@H](O[C@@H]6OC[C@@H](O)[C@H](O)[C@H]6O)[C@@](C)(C(=O)O)C5CC[C@]43C)[C@@H]2C1 (stereo not given in full),inactive,
COc1ccc(C2COc3cc(O)ccc3C2)c(O)c1OC (stereo not given),inactive,
COCCN1CCC(C(=O)NO)(S(=O)(=O)c2ccc(Oc3ccc(OC(F)(F)F)cc3)cc2)CC1,inactive,
C=C1CC2C3(C)C(O)CC(=O)C(C)(C)C3C(O)C(OC(C)=O)C2(C)C2C(=O)OC(C)(C(=O)OC)C(=O)C12C (stereo not given),inactive,
CN1CCCC1Cc1c[nH]c2ccc(CCS(=O)(=O)c3ccccc3)cc12 (stereo not given),inactive,
CC(C)=CCc1c(O)cc2oc3cc(C)cc(O)c3c2c1C,inactive,
CC(CCO)CCC1C2(C)CCCC(C)(C)C2CC[C@@]1(C)O (stereo not given in full),inactive,
C=C(C)C1Cc2c(ccc3c2OCC(c2ccc(O)cc2O)C3)O1 (stereo not given),inactive,
C=C1C(=O)OC2CC(COC(=O)C(C)C)=C(C(C)CCCOC(C)=O)[C@@H](OC(C)=O)C12 (stereo not given in full),inactive,
C=C(C)[C@H]1CC[C@]2(C(=O)O)CC[C@]3(C)C(CCC4[C@@]5(C)CCC(=O)C(C)(C)C5CC[C@]43C)C12 (stereo not given in full),inactive,
CC(=O)OC(C)(C)/C=C/C(=O)[C@](C)(O)C1[C@H](O)C[C@@]2(C)[C@@H]3CC=C4[C@@H](C[C@H](O[C@@H]5O[C@H](CO)[C@@H](O)[C@H](O)[C@H]5O)C(=O)C4(C)C)[C@]3(C)C(=O)C[C@]12C (stereo not given in full),inactive,
Cc1ccc([C@@H]2CC=C(C(=O)O)[C@H](c3ccc(C(C)(C)C)cc3)N2S(=O)(=O)c2ccc(C)cc2)cc1,inactive,
COC(=O)[C@H](c1ccccc1Cl)N1CCC2SC(=O)C=C2C1 (stereo not given in full),inactive,
CC(O)C(=O)/C=C/C=C/C(=O)OC1C=C2COC(=O)C2(O)C2(C)CCCC(C)(C)C12 (stereo not given),inactive,
C/C=C(\C)C1C(C)=CC2CCC(OS(=O)(=O)O)C(C)C2C1/C=C/C=C/C(=O)O (stereo not given),inactive,
C/C=C/C=C/C=C/C(=O)O[C@@H]1C=C(CO)[C@](O)(CO)[C@@]2(C)CCCC(C)(C)[C@H]12,inactive,
C=C1Cc2c(Cl)cc3[nH]c4c5c3c2[C@@]2(O)[C@@H]1C[C@@H]2C(C)(C)O[C@H]5C1CC[C@@]2(O)[C@@]35O[C@@H]3[C@H]3OC(C)(C)[C@H]3O[C@H]5CC[C@]2(C)[C@@]41C (stereo not given in full),inactive,
